Consider 94 molecules from PubChem BioAssay AID463173 (ICCB-Longwood Screening Facility, Harvard Medical School, 2010).

The whole screen tested about 52,000 compounds, of which about 4,300 (8.3%) were called active. The sample as a whole holds a higher share of actives than the screen did. A number with no mark means an inactive call. No stated cut-off is given here; in the data, active means survival mostly below about 52% (no sharp cut-off); inactive means mostly above about 56%.

For the assay, the system named is DeltatarO mutant. Nature of the assay: S. aureus survival, RN4220 and DeltatarO strains – OD600, teichoic acid synthesis inhibitors, primary screen (AID 463173). Conditions: S. aureus RN4220 wild type/DeltatarO growth, OD600, 18 h, hits give low values, screened at 18.75 µg/mL (by protocol).
Consider `Cc1ccc(Nc2c(-c3cccnc3)nc3ccc(Cl)cn23)cc1`, for which the survival is 83%. Regarding `OCc1nc2ccccc2n1Cc1c(F)cccc1Cl`, the survival was 99%. For the molecule `COC(=O)c1ccc(NC(=O)CN(C)S(=O)(=O)c2ccc3c(c2)CCCC(=O)N3)cc1`, the survival was 79%.

In the case of `Cc1ccc(CNC(=O)c2sc3ncnc(N(C)C4CCCCC4)c3c2C)cc1`, the survival was 91%.

Regarding `O=C(Nc1c(-c2ccccc2)nc2ccccn12)c1ccccc1F`, the survival is 48%.

Regarding `O=C(NCCSc1c[nH]c2ccccc12)c1ccc(Cl)cc1`, the survival was 47% (active). Under `Cc1ccccc1C(=O)n1nc(-c2cccnc2)nc1NCc1ccc(F)cc1` stands 48%; under `Cn1cc(C(=O)Nc2ccc(C#N)cc2)c2ccccc2c1=O`, 63%; under `Cc1cc(C)cc(N2C(=O)CSC23C(=O)N(CC(=O)Nc2ccc(F)cc2F)c2ccccc23)c1` (centres undefined), 99%.

Regarding `O=C(Nc1ccccc1O)c1ccccn1`, the survival was 77%. `CN1CCC(OC(=O)c2ccc(Cl)cc2Cl)CC1`: the survival is 101%. For the molecule `CS(=O)(=O)NCCc1csc2nc(-c3ccccc3)nn12`, the survival is -2% (active). As to `CN(CC(=O)Nc1cccc(C#N)c1)S(=O)(=O)c1cc2c(cc1Cl)NC(=O)CO2`, the survival is 109%. Consider `CCc1ccccc1NC(=O)C1CCN(S(=O)(=O)c2cn(C)cn2)CC1`, for which the survival is 93%. With `CCOC(=O)c1c(NC(=O)COc2c(C)cc(Cl)cc2Cl)sc2c1CCCC2` the figure was 53%. With `CCCCOc1ccccc1CC1C(=O)Nc2ccc(Br)cc21` (centres undefined), the survival is 14% (active). Turning to `Cc1ccc(C(=O)N(Cc2ccco2)Cc2sccc2C)cc1`, the survival was 44%. With `COc1ccc(N2CCN(S(=O)(=O)c3ccc(C4CCCCC4)cc3)CC2)cc1`, the survival is 79%. In the case of `COc1ccccc1Nc1nn2c(=O)c3ccc(C(=O)N4CCC(C)CC4)cc3nc2s1`, the survival was 52% (active).

As for `CCOC(=O)c1ccc(N2C(=O)c3n[nH]c(C)c3C2c2ccc(CC)cc2)cc1` (centres undefined), the survival is 78%.

Take `Cc1ccc(NC(=O)CSc2nc(=O)n(CCCN(C)C)c3c2CCC3)cc1F`: the survival is 71%. Regarding `Cc1ccc(-c2nc3ccccn3c2Nc2ccc3c(c2)OCO3)o1`, the survival is 34% (active). `Cc1cc(SCC(=O)NCc2ccc(Cl)cc2)nc(=O)[nH]1`: the survival was 86%. For `O=C(Cn1ccn(-c2cccc(Cl)c2)c(=O)c1=O)c1ccc(F)cc1`, the survival is 59%.

Regarding `Cc1cc(N2CCCCC2)nc2ccc(NC(=O)c3cccc(F)c3)cc12`, the survival was 83%. As for `Cc1cc(OCC(=O)NC(Cc2c[nH]c3ccccc23)C(=O)O)ccc1Cl` (centres undefined), the survival is 53%. Turning to `O=C(CC1N=C2c3ccccc3N=C(SCc3ccc(Cl)cc3)N2C1=O)NCc1cccs1` (centres undefined), the survival is 75%. As to `Cc1ccc(CSc2oc(-c3ccco3)nc2S(=O)(=O)c2ccc(Cl)cc2)cc1`, the survival was 63%. With `CCc1ccc(C2Sc3ccccc3NC3=C2C(=O)c2ccccc23)cc1` (centres undefined), the survival was 104%. As for `O=C(NCCc1ccccc1)c1cc2sccc2n1Cc1ccc(F)cc1`, the survival was 72%. Under `CCOc1ccc(CCNC(=O)c2oc(=O)c3ccccc3c2-c2ccc(C)cc2)cc1OCC` stands 70%; under `CCOc1ccc(S(=O)(=O)Nc2cccc(-c3ccc(N4CCC(C)CC4)nn3)c2)cc1`, 86%. With `CONc1nc(NC(C)(C)C)nc(OCC#N)n1`, the survival was 97%. Turning to `Cc1cc(C)cc(NC(=O)NCc2noc3ccccc23)c1`, the survival was 52%.

As for `COC(=O)c1ccc(NCC(=O)c2ccccc2)cc1`, the survival was 64% (active). In the case of `COc1ccc(CNC(=O)C2CCCCN2S(=O)(=O)c2ccc(F)cc2)cc1` (centres undefined), the survival is 95%. Take `O=C(Nc1cccc(C(F)(F)F)c1)c1ccc2snnc2c1`: the survival was 111%.

As to `CCOC(=O)c1c(NC(=O)COc2cccc(C)c2C)sc2c1CCCCC2`, the survival is 64%. Under `Cc1ccc(NC(=O)CC(c2ccc(F)cc2)N2Cc3ccccc3C2=O)cc1C` (centres undefined) stands 74%; under `COc1ccccc1N(CC(=O)NCCSCc1ccccc1)S(C)(=O)=O`, 70%; under `N#C/C(=C\c1cn(CC(=O)N2CCCC2)c2ccccc12)C(=O)NCc1ccc2c(c1)OCO2`, 66%. On to `Cc1ccsc1CN(Cc1ccco1)c1cnc(S(C)(=O)=O)nc1C(=O)Nc1ccc(Cl)cc1`, for which the survival is 40% (active). Under `COc1cccc(CNC(=O)c2nn(C)c3c2CS(=O)(=O)c2ccccc2-3)c1` stands 74%. With `O=C(c1ccc(Cl)cc1)N1CCC(c2nc3ccccc3o2)CC1` the figure was 79%; with `CCOc1ccc(CCNC(=O)c2cnc3c(-c4ccccc4)c(C)nn3c2C)cc1OCC`, 20% (active). With `Cn1c(-n2cccc2)c(-c2c(-c3ccc(F)cc3)[nH]c3c2c(=O)[nH]c(=O)n3C)c(=O)[nH]c1=O`, the survival is 55%. With `Cc1c(-c2cccc(NC(=O)Nc3ccc(Cl)cc3)c2)nc2ncccn12` the figure was -2% (active). For `CCOC(=O)c1ccc(NC(=O)CCCc2nc(-c3ccccc3Cl)no2)cc1`, the survival is 36% (active). As to `Cc1ccc(S(=O)(=O)CC(=O)Nc2sc3c(c2C#N)CCCCC3)cc1`, the survival is 72%. Regarding `O=C(Oc1ccc(F)cc1)c1nc(SCc2ccc(F)cc2)ncc1Cl`, the survival is 79%. On to `CCOC(=O)c1noc2ncnc(N3CCC(C)CC3)c12`, for which the survival was 75%. Under `O=C(Nc1nc2ccc(Cl)cc2s1)c1cc(=O)c2ccccc2o1` stands 32% (active); under `COc1cc(Cl)c(C)cc1NC(=O)c1cc2c(Cl)nc3ccc(C)cc3c2s1`, 64%.

`CC(C)CC(=O)Nc1nnc2n1CCS2`: the survival is 99%.

With `CC1CCC(NC(=O)c2ccc3c(c2)N(Cc2cccc(Cl)c2)C(=O)c2ccccc2S3=O)CC1` (centres undefined), the survival was 25% (active).

Turning to `CCCCN(CCCC)c1nc(-c2ccccc2)nc2ccccc12`, the survival was 30%. With `COc1cccc(C2C=C(c3ccc(C)c(C)c3)Nc3nnnn32)c1OC` (centres undefined), the survival was 72%. Under `O=C1C2C3c4ccccc4C(c4ccccc43)C2C(=O)N1CN1CCOCC1` (centres undefined) stands 78%; under `CC1CCC(NC(=O)CCc2cn(Cc3ccc(F)cc3)c3ccccc23)CC1` (centres undefined), 60%. For `Cn1nnnc1SCCNCc1ccccc1OCc1ccc(Cl)cc1Cl`, the survival was 63%. Take `COc1cc2c(cc1OC)C(COc1ccc(C(C)C)cc1)N(C(=O)COc1ccccc1)CC2` (centres undefined): the survival was 101%. As to `COc1ccc(Oc2ncnc3c2oc2ccccc23)cc1`, the survival was 55%. With `CCOc1ccc(-n2c(-c3ccc(C)cc3)nc3c(cnn3-c3ccccc3)c2=O)cc1` the figure was 42% (active); with `CCc1ccc(CN(Cc2ccco2)C(=O)COc2ccc(Cl)cc2C)cc1`, 55%; with `COc1ccc(C2c3c(-c4ccccc4O)n[nH]c3C(=O)N2Cc2ccco2)cc1` (centres undefined), 1% (active). Regarding `CCc1c(-c2ccccc2)nc2ccccc2c1C(=O)NCCc1ccccc1`, the survival is 70%.

For `COc1ccccc1Nc1c2c(nc3ccc(NC(=O)c4ccc(OC)c(OC)c4)cc13)CCCC2`, the survival is 59%. For `CCCCCOC(=O)CSc1ncnc2sc3c(c12)CCC(C)C3` (centres undefined), the survival is -4% (active). Under `Cc1nn(-c2ccccc2)c(OC(=O)C(C)C)c1Sc1ccccc1` stands 48%. Consider `CCC(Cn1nnc2ccccc2c1=O)NC(=O)Nc1cc(Cl)ccc1OC` (centres undefined), for which the survival is 71%. For `CCN(C(=O)c1cc2c(=O)oc3ccccc3c2s1)c1cccc(C(F)(F)F)c1`, the survival was 145%. With `Cc1ccc(-c2nnc(Nc3ccccc3)c3ccccc23)cc1S(=O)(=O)N1CCN(C)CC1` the figure was 86%; with `COc1cccc(-n2c(SCC(N)=O)nc3c(oc4ccccc43)c2=O)c1`, 67%. With `CCc1ccc(CNC(=O)c2ccc(-n3c(C)cc4c3CCC(C)C4)cc2)cc1` (centres undefined) the figure was 123%. Take `CCOC(=O)N1CCC2(CC1)OC(=O)C(C)=C2C(=O)NCc1ccc(C)cc1`: the survival is 70%. In the case of `CCOc1ccccc1C1CC(=O)Nc2c1c(=O)n(C)c1ncnn21` (centres undefined), the survival is 164%. Take `Cc1ccc2nc(-c3cccc(NC(=O)c4cccc5ccccc45)c3)oc2c1`: the survival was 50%. `NC(=O)CN(c1ccccc1)C1SC(=O)NC1=O` (centres undefined): the survival was 76%.

For the molecule `C=CCNc1nc(C(C)C)nc2c1nnn2Cc1ccccc1`, the survival was 86%. With `O=C(Nc1ccc2oc(-c3ccc4ccccc4c3)nc2c1)c1cc(Cl)ccc1Cl`, the survival was 86%. On to `Cc1cc(NC(=O)c2ccc(NC(=O)C(C)C)cc2)no1`, for which the survival is 72% (active). Consider `Cc1ccc(N2C(=O)c3n[nH]c(C)c3C2c2ccc(Cl)cc2)cc1` (centres undefined), for which the survival is 6% (active). Under `COc1ccccc1NC(=O)c1ccccc1NC(=O)c1ccccc1` stands 20% (active); under `CC(=O)Nc1ccc(/C=C/c2nc(-c3ccccc3O)n(-c3ccccc3)n2)cc1`, 84%. Take `CCOc1ccccc1CN(CCc1ccc2c(c1)OCO2)Cc1cc(OC)c(OC)cc1OC`: the survival was 56%. With `CCc1ccc(NC(=O)C2CCCN(S(=O)(=O)c3c(C)noc3/C=C/N(C)C)C2)cc1` (centres undefined) the figure was 42% (active).

Regarding `COc1cc(/C=C/c2nc(C#N)c(N3CCN(C)CC3)o2)cc(OC)c1OC`, the survival is 73%.

In the case of `O=C(c1cccnc1)N1CCN(CCN2C(=O)C3C4C=CC(C4)C3C2=O)CC1` (centres undefined), the survival was 89%. `Cn1c(C(=O)N2CCc3ccccc32)cc2sccc21`: the survival is 91%. For the molecule `O=C(COc1ccccc1)N(Cc1cccnc1)c1nc2c(F)cccc2s1`, the survival was 84%. In the case of `CCOc1ccc2cc(-c3nnc(Nc4ccc(C)cc4)s3)c(=O)oc2c1`, the survival is 80%. For the molecule `CC(=O)c1cccc(N(C(=O)Cn2nnc3ccccc32)C(C(=O)NCc2ccccc2)c2ccc(F)cc2)c1` (centres undefined), the survival was 85%. Take `CCCCSc1nnc2n(-c3cccc(C)c3)c(=O)c3c4c(sc3n12)CCCC4`: the survival is 1% (active). `CCOc1ccc(CNC(=O)CCC(=O)N2CC(C)Sc3ccccc32)cc1` (centres undefined): the survival was 56%.
